Measured values from PubChem BioAssay (NCATS).
Inconclusive results are not listed. A call without a number means that no potency is given here. A number with no mark means an inactive call. Calls of active or inactive are those of the source. The call rests on the fitted dose curve; in most records, active means well fitted curve in the direction sought with a large enough effect; inconclusive means small, poorly fitted or top-dose-only effect, or another doubt; inactive means no such curve, though single readings can be large; an effect the other way counts as inactive or inconclusive.

What was measured:
[1] = molecular target: Rap guanine nucleotide exchange factor 3 (Homo sapiens) (UniProt O95398); assay: Confirmatory qHTS for agonist of cAMP-regulated guanine nucleotide exchange factor 3 (EPAC1) (AID 1645881); conditions: EPAC1 Rap1B BODIPY-GDP exchange fluorescence, 100% = cAMP control response; series mostly up to 154 µM;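 further: EPAC1 catalysed release of BODIPY-GDP from Rap1B seen as fluorescence loss; nearly all actives have a fitted effect of over 75% in size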
Chain of Rap guanine nucleotide exchange factor 3 (Homo sapiens) (O95398 whole entry, looked up): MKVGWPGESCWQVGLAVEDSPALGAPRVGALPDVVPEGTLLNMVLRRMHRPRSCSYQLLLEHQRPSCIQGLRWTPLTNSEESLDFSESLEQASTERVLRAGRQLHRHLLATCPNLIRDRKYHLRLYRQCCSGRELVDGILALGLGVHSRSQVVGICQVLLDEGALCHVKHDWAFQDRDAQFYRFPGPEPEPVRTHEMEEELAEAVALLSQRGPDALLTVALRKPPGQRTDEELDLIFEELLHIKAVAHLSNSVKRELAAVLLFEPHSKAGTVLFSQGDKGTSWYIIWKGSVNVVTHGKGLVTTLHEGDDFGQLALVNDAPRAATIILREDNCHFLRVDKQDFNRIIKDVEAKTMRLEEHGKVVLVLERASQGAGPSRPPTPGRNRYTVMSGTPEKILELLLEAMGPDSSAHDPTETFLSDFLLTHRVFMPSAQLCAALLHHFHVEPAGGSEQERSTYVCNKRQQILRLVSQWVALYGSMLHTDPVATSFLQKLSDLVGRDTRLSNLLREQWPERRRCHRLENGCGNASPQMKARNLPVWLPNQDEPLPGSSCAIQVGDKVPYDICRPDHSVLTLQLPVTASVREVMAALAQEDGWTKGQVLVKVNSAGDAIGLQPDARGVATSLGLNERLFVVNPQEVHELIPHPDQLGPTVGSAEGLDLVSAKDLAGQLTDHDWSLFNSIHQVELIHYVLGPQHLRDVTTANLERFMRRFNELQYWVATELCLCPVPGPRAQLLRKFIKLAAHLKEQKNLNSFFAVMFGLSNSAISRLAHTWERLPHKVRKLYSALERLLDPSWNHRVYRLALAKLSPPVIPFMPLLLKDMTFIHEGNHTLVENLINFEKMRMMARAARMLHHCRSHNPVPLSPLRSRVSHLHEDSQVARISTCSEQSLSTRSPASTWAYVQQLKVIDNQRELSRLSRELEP

[2] = molecular target: Rap guanine nucleotide exchange factor 3 (Homo sapiens) (UniProt O95398); assay: Confirmatory qHTS for antagonist of cAMP-regulated guanine nucleotide exchange factor 3 (EPAC1) (AID 1645880); conditions: EPAC1 Rap1B-BODIPY-GDP exchange, fluorescence; further: potency means the concentration at half of the fitted maximal effect; nearly all actives have a fitted effect of over 55% in size
In short: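 Released BODIPY-GDP fluoresces less than Rap1-bound BODIPY-GDP; the signal is followed at 480/540 nm at 5-min intervals over 30 min, after 5 min at room temperature. Reactions contain 100 nM EPAC1, 250 nM RAP1B-BODIPY-GDP and 50 uM GDP; results are normalized to ATA and DMSO.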

[3] = Primary qHTS for inhibitors of nuclear receptor binding SET domain protein 2 (NSD2) in an isogenic RCH-ACV NSD2 p.E1099K mutant (9B) (AID 1645876); conditions: RCH-ACV NSD2 E1099K (9B) viability, CellTiter-Glo, 72 h; series mostly up to 44.9 µM; further: nearly all actives have a fitted effect of over 70% in size
[4] = Primary qHTS for inhibitors of nuclear receptor binding SET domain protein 2 (NSD2) in an RCH-ACV wild type WT cells (2C) (AID 1645877); conditions: RCH-ACV (leukaemia line) NSD2 WT (2C) viability, CellTiter-Glo, 72 h; series mostly up to 44.9 µM; further: nearly all actives have a fitted effect of over 70% in size; further: potency means the concentration at half of the fitted maximal effect

Question: Which outcome [1] does the source give for `CC(C)(C)NC(=O)[C@@H]1C[C@@H]2CCCC[C@@H]2CN1C[C@@H](O)[C@H](Cc1ccccc1)NC(=O)[C@H](CC(N)=O)NC(=O)c1ccc2ccccc2n1` here?
Answer: inactive

Question: With `CC(Cc1ccc(O)c(O)c1)C(C)Cc1ccc(O)c(O)c1` (stereo unspecified) as the compound, how does the Potency [2] read?
Answer: 31.4 µM (active)

Question: And the outcome [1]?
Answer: inactive

Question: Which results are given for `COc1ccc([C@H]2Cc3cccc(O)c3C(=O)O2)cc1`?
Answer: Potency [3]: inactive; Potency [4]: inactive

Question: Which Potency [3] does the source give for `C=C1[C@@H]2[C@H]3OC(=O)C(=C)[C@@H]3CC[C@@](C)(O)[C@@H]2C[C@@H]1O[C@@H]1O[C@H](CO)[C@@H](O)[C@H](O)[C@H]1O` here?
Answer: inactive

Question: What about the Potency [4] of the same compound?
Answer: inactive

Question: Which Potency [4] does the source give for `NCCOCCOCCNC(=O)Cc1ccc(Nc2nc(NCc3ccc(F)cc3)nc(NCC3CCCCC3)n2)cc1` here?
Answer: 16.3 µM (active)

Question: With `CC(C)(O)C1=CCC23COC(C2)C(O)(C(=O)O)CCC13` (stereo unspecified) as the compound, how does the Potency [3] read?
Answer: inactive

Question: And the Potency [4]?
Answer: inactive

Question: With `Nc1c(Br)cc(Br)cc1CNC1CCC(O)CC1` (stereo unspecified) as the compound, how does the Potency [4] read?
Answer: inactive

Question: Which Potency [4] does the source give for `CC(C)C(=O)OCC(=O)[C@@]12O[C@H](C3CCCCC3)O[C@@H]1C[C@H]1[C@@H]3CCC4=CC(=O)C=C[C@]4(C)[C@H]3[C@@H](O)C[C@@]12C` here?
Answer: 0.0209 µM (active)

Question: With `CCOC(=O)c1ccc(N(C)c2csc(-c3ccccc3)n2)cc1` as the compound, how does the Potency [3] read?
Answer: inactive

Question: And the Potency [4]?
Answer: inactive

Question: Which Potency [3] does the source give for `O=C(NN1CCCCC1)c1nn(-c2ccc(Cl)cc2Cl)c(-c2ccc(C#Cc3ccc(C(F)(F)F)cc3)s2)c1CNS(=O)(=O)N1CCCC1` here?
Answer: inactive

Question: What about the Potency [4] of the same compound?
Answer: inactive

Question: For `CC(C)CC(=O)OC[C@H]1O[C@@](COC(=O)CC(C)C)(O[C@H]2O[C@H](CO)[C@@H](O)[C@H](O)[C@H]2OC(=O)CC(C)C)[C@@H](OC(=O)CC(C)C)[C@@H]1O`, which Potency [3] is on record?
Answer: inactive

Question: What about the Potency [4] of the same compound?
Answer: inactive

Question: For `COC1C2=C(COC2=O)C2(C)CCCC(C)(CO)C2C1OC(=O)c1ccccc1` (stereo unspecified), which Potency [4] is on record?
Answer: inactive

Question: Which Potency [3] does the source give for `CC[C@H]1OC(=O)[C@H](C)[C@@H](OC2C[C@@](C)(OC)[C@@H](O)[C@H](C)O2)[C@H](C)[C@@H](OC2O[C@H](C)C[C@H](NC)[C@H]2O)[C@](C)(O)C[C@@H](C)CN(C)[C@H](C)[C@@H](O)[C@]1(C)O` (stereo partly specified) here?
Answer: inactive

Question: What about the Potency [4] of the same compound?
Answer: inactive

Question: For `C=CC(C)(O)CC/C=C(/C)C(=O)OC1C(OC2OCC(OC3OC(CO)C(O)C(O)C3O)C(OC3OCC(O)C(OC4OC(C)C(O)C(O)C4O)C3O)C2O)COC(OC(=O)C23CCC(C)(C)CC2C2=CCC4C5(C)CCC(OC6OC(CO)C(OC7OC(CO)C(O)C(OC8OCC(O)C(O)C8O)C7O)C(O)C6O)C(C)(C)C5CCC4(C)C2(C)CC3O)C1O` (stereo unspecified), which activity change, negative = cell killing [4] is on record?
Answer: -25% [at 4.96 µM]

Question: Which Potency [3] does the source give for `CC1CC(O)CC(C)(C)C1(O)CCO` (stereo unspecified) here?
Answer: inactive

Question: What about the Potency [4] of the same compound?
Answer: inactive

Question: Which Potency [4] does the source give for `O=C(O[C@@H]1O[C@H](CO)[C@@H](O)[C@H](O)[C@H]1O)c1c(O)cc(O)cc1/C=C/c1ccccc1` here?
Answer: inactive

Question: Which Potency [4] does the source give for `OC[C@H]1O[C@@H](Oc2cc(O)cc(-c3cc4ccc(O)cc4o3)c2)[C@H](O)[C@@H](O)[C@@H]1O` here?
Answer: inactive

Question: For `CC1=C(/C=C/C(C)=C/C=C/C(C)=C/C=C/C=C(C)/C=C/C=C(C)/C=C/C2=C(C)CCCC2(C)C)C(C)(C)CCC1`, which Potency [4] is on record?
Answer: 18.6 µM (active)

Question: For `COc1cc(-c2cccc(O)c2)cc2c1OCO2`, which Potency [3] is on record?
Answer: inactive

Question: And the Potency [4]?
Answer: inactive

Question: Which results are given for `CC1(CO)CC[C@]2(C(=O)O[C@@H]3O[C@H](CO)[C@@H](O)[C@H](O)[C@H]3O)CC[C@]3(C)C(=CCC4[C@@]5(C)CC[C@H](O[C@@H]6O[C@H](C(=O)O)[C@@H](O)[C@H](O)[C@H]6O)C(C)(C)C5CC[C@]43C)C2C1` (stereo partly specified)?
Answer: outcome [3]: inactive [at 9.23 µM]; outcome [4]: inactive [at 9.23 µM]

Question: For `CC1CCC2(NC1)OC1C(=O)C3C4CCC5CC(O[C@@H]6O[C@H](CO)[C@@H](O)[C@H](O)[C@H]6O[C@@H]6O[C@@H](C)[C@H](O)[C@@H](O)[C@H]6O)CCC5(C)C4CCC3(C)C1C2C` (stereo partly specified), which Potency [3] is on record?
Answer: inactive

Question: What about the Potency [4] of the same compound?
Answer: inactive

Question: Which results are given for `CCC(C)/C=C(C)/C=C/C1=CC2=C(Cl)C(=O)C(C)(OC(C)=O)C(=O)C2=CN1CCCC(=O)O` (stereo unspecified)?
Answer: Potency [3]: inactive; Potency [4]: inactive

Question: Which results are given for `C=C(C)C1CC2(CO)C(=CC1=O)CCC(O)C2C` (stereo unspecified)?
Answer: Potency [3]: inactive; Potency [4]: inactive

Question: Which Potency [4] does the source give for `CCCOc1ccn2c(C(C)=O)cc(-c3ccccc3S(C)(=O)=O)c2c1` here?
Answer: 18.6 µM (active)

Question: For `CC(=O)O[C@@H]1[C@H]2[C@@H](OC(=O)c3ccccc3)[C@@H](C)C[C@]2(O)[C@H](OC(C)=O)[C@@]2(C)[C@@H]3CC(C)(C)C(=O)[C@]3(OC(C)=O)C[C@@]12C`, which Potency [4] is on record?
Answer: inactive

Question: For `C/C=C(\C)C(=O)O[C@H]1[C@@H](O[C@]2(COC(=O)CC(C)C)O[C@H](COC(=O)C(C)C)[C@@H](OC(C)=O)[C@@H]2O)O[C@H](COC(C)=O)[C@@H](O)[C@@H]1O`, which Potency [3] is on record?
Answer: inactive

Question: And the Potency [4]?
Answer: inactive
